Measurements as given in PubChem BioAssay (NCI).
Compounds without any hit were thinned out: in the full panel of roughly 83,000, 20% have a hit.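 Percent growth is the endpoint: 0 to 100 indicates growth inhibition (40 means 60% inhibition), 0 means no net growth, and negative values indicate cell death.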 Active and inactive are the calls of the source. The calls were made as follows: active = growth percent below 10; inactive = the rest.

What follows are compounds tested on ACHN renal (assay: NCI-60 one-dose screen, 48 h (100 = growth as untreated, 0 = no growth, -100 = all killed)). Settings: 10 µM.

Row | Structure (SMILES) | growth
1 | O=C(CSc1ccc(-c2ccc(Cl)cc2)nn1)Nc1ccc(Cl)c(C(F)(F)F)c1 | 79.3% (inactive)
2 | COc1cc(/C=N/NC(=O)c2ccc3nc(-c4ccc(Cl)cc4)[nH]c3c2)cc(OC)c1OC | 30.1% (inactive)
3 | COc1cnc2c(c1)C(=O)c1c-2n(CCCNCCO)c(=O)c2cc(OC)c(OC)cc12 | 3.42% (active)
4 | O=C(CSc1nnc(-c2c[nH]c3ccccc23)n1-c1ccccc1)Nc1ccc(C(=O)/C=C/c2cccc([N+](=O)[O-])c2)cc1 | 74.3% (inactive)
5 | NC1=NC(c2ccccc2Cl)N=C(Nc2nn[nH]n2)N1 (configuration not stated) | 103% (inactive)
6 | O=C1NC(=NC23CC4CC(CC(C4)C2)C3)N/C1=C\c1ccc2ncccc2n1 | -13% (active)
7 | COc1cccc(/C=C2\N=C(C)N(CCc3ccc(S(N)(=O)=O)cc3)C2=O)c1 | 107% (inactive)
8 | CC1(C)[C@@H](NCO)CC[C@]2(C)[C@H]3C(=O)C=C4[C@@H]5C[C@](C)(CO)CC[C@]5(C)CC[C@@]4(C)[C@]3(C)CC[C@@H]12 | 63.1% (inactive)
9 | CN1CCN(Cc2ccc(NC(=O)c3cncc(C#Cc4cnc5ccc(N[C@H]6CCOC6)nn45)c3)cc2C(F)(F)F)CC1 | -100% (active)
10 | N#Cc1c(NC(=O)c2ccc(C(F)(F)F)cc2C(F)(F)F)sc2c1CCC(=O)C2 | -99.4% (active)
11 | COc1ccccc1[C@H]1C(C(=O)c2ccc(O)cc2)C2(N[C@@H]1c1ccccc1)C(=O)Nc1ccc(Br)cc12 (some centres not stated) | 31.9% (inactive)
12 | CN(CCF)c1ccc(/C=C/C(=O)c2ccc(N)cc2O)cc1 | 79.3% (inactive)
13 | N#Cc1c(NC(=O)c2cccc(C(F)(F)F)c2)sc2c1CCC(O)=C2 | 31.4% (inactive)
14 | O=C(CNc1nc(-c2ccccc2)cs1)Nc1cccc([N+](=O)[O-])c1 | -100% (active)
15 | O=C1Nc2cc(Cl)ccc2/C1=C/c1ccc(OCc2ccc(Br)cc2F)cc1 | -79.9% (active)
16 | CC1(C)CC[C@]2(C(=O)NCCCNCCCCNCCCN)CC[C@]3(C)C(=CC[C@@H]4[C@@]5(C)Cc6c([nH]c7ccccc67)C(C)(C)[C@@H]5CC[C@]43C)[C@H]2C1 | 93.9% (inactive)
17 | COc1cc2c(cc1OC)CN(CCCCOc1cc(O)c3c(=O)cc(-c4ccccc4)oc3c1)CC2 | 66.8% (inactive)
18 | CCCn1c(=O)c2[nH]c(-c3ccc(OCc4nc5ccc(C#N)cc5[nH]4)cc3)nc2n(CCC)c1=O | 70.4% (inactive)
19 | O=c1[nH]c2ccc(Cl)cc2cc1CSc1ccc(Nc2nccc(-c3ccc4ccccc4c3)n2)cc1 | 100% (inactive)

Row | Structure (SMILES) | growth
20 | COc1cc(C2CC(c3ccc(C)cc3)=Nc3c(N)nc(N)nc3N2)ccc1Oc1nc(Nc2ccc(F)cc2)nc(N(C)C)n1 (configuration not stated) | 47.1% (inactive)
21 | COc1cc2c3c(n(CCCNC(C)C)c(=O)c2cc1OC)-c1nc2c(cc1C3=O)OCO2 | 4.04% (active)
22 | CC(=O)NNc1ccc2nnc(-c3ccc(Br)cc3)n2n1 | 101% (inactive)
23 | Cc1ccc(-c2nc3ccc(C(=O)N=Nc4c(O)[nH]c5ccc([N+](=O)[O-])cc45)cc3[nH]2)cc1 | 97% (inactive)
24 | COc1cc(OC(F)(F)F)ccc1C(=O)Nc1sc2c(c1C#N)CCC(=O)C2 | 87.1% (inactive)
25 | COc1ccc(CN2[C@@H](C(=O)NCc3ccc(C(=O)NO)cc3)Cc3c([nH]c4ccccc34)[C@@H]2C)cc1 | 36% (inactive)
26 | Cc1cccc2cc(-c3cc(-c4ccccc4)nc(=S)[nH]3)c(Cl)nc12 | 78.1% (inactive)
27 | O=C(c1ccc([N+](=O)[O-])c([N+](=O)[O-])c1O)n1[nH]c(=O)c2ccccc2c1=O | 76.6% (inactive)
28 | COc1ccc(-c2cc(-c3cc(C(=O)c4ccccc4)n4ccc(C)cc34)nc(N)c2C#N)cc1 | 56.4% (inactive)
29 | NC(=Nc1ccc(OCCCCCCCCn2ccnn2)cc1)c1ccccc1 | 34.4% (inactive)
30 | COc1ccc(C=CC(=O)c2ccc(-n3c(C)nc4c(cnn4-c4ccccc4)c3=O)cc2)cc1 | 71% (inactive)
31 | CCOC(=O)C1=C(N)N(c2ccc(Cl)cc2)C2=C(C(=O)CC(C)(C)C2)C1c1ccc(N2CCOCC2)cc1 (configuration not stated) | 112% (inactive)
32 | CC1=N/C(=C\c2ccc(N(C)C)cc2)C(=O)N1CCc1ccc(S(N)(=O)=O)cc1 | 105% (inactive)
33 | CC(C)(C)Nc1nc2cc(Cl)c(Cl)cc2nc1S(C)(=O)=O | 56.3% (inactive)
34 | CO[C@H]1CSS[C@@H]1Cn1nc(-c2ccc(Oc3ccccc3)cc2)c2c(N)ncnc21 | 10% (inactive)
35 | CNC(=O)c1cc(-c2ccc(NC(=O)Nc3ccc(C)cc3)cc2)nc2cccnc12 | 92.3% (inactive)
36 | COc1cccc(-c2ccc(/C=N/NC(=O)c3[nH]c4ccc(Br)cc4c3-c3ccccc3)o2)c1 | 22.3% (inactive)
37 | COc1ccc(-c2cc(-c3cc(C(=O)c4ccc(Br)cc4)n4ccc(C)cc34)nc(N)c2C#N)cc1 | 81.8% (inactive)
